Results published in PubChem BioAssay (NCI).
Several values for one entry are separate records, joined by “and”; a condition that tells them apart may be missing. Identical values can stand only once. The panel holds about 83,000 compounds, 20% with a hit somewhere; the sample as a whole holds those more often.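 Interpretation: 100, growth as untreated; towards 0, rising growth inhibition; 0, no net growth; 0 to -100, cell death. Compounds scoring below 10 were considered active.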 Activity calls are given as the source filed them.

The compounds below were run on HL-60(TB) leukemia (assay: NCI-60 one-dose screen, 48 h (100 = growth as untreated, 0 = no growth, -100 = all killed)). Details: 10 µM unless noted.

SMILES | growth
CC1(c2ccccc2)NC(=O)N(CC(=O)Nc2cccc(I)c2)C1=O (centres undefined) | 84.2% (inactive)
COc1cc(/C=C\c2cc(/C=C\c3ccc(O)c(OC)c3)n(C(=O)COc3ccc(Cl)cc3Cl)n2)ccc1O | -18.7% (active)
NS(=O)(=O)N(c1cc(C(F)(F)F)cc(C(F)(F)F)c1)C1CCN(Cc2ccc(C(F)(F)F)cc2)CC1 | 37.3% (inactive)
O=C(CN1CCN(c2cc3c(cc2F)c(=O)c(C(=O)O)cn3C2CC2)CC1)Nc1nc(-c2ccccc2)cs1 | 82.1% (inactive)
Cn1c2ccccc2c2nnc(NCCCCO)nc21 | 139% (inactive)
CNc1ccc2nc3ccc(=[N+](C)C)cc-3sc2c1 | -22.9% (active) and 5.72% (active)
CCN1CCN(Cc2ccc(NC(=O)c3cccc(C#Cc4cccc5[nH]nc(N)c45)c3)cc2C(F)(F)F)CC1 | -54.1% (active)
O=C(NC[C@H](O)CN1CCc2ccccc2C1)c1cc(NC2COC2)ncn1 | 119% (inactive)
CN1CCN(c2ccc3nc(-c4c(N)c5c(F)cccc5[nH]c4=O)[nH]c3c2)CC1 | 12.9% (inactive) and 3.6% (active)
